Reference: PubChem BioAssay (NCI)
“And” between values parts separate entries of the source, which are not always exact repeats. Equal values may be shown once. The panel holds about 83,000 compounds, 20% with a hit somewhere; the sample as a whole holds those more often.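 For each line, cells grew in 96-well plates with the test compound present at a single concentration for 48 hours.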 A number with no mark means an inactive call. The source made the active and inactive calls. Rule for the calls: active = growth percent below 10; inactive = the rest.

Assays:
Test in all cases: NCI-60 one-dose screen, 48 h (100 = growth as untreated, 0 = no growth, -100 = all killed)
Settings in all cases: 10 µM unless noted
[1] = tested on: NCI-H23 lung
[2] = tested on: NCI-H226 lung
[3] = tested on: NCI-H322M lung
[4] = tested on: HOP-62 NSCLC
[5] = tested on: NCI-H460 lung
[6] = tested on: HOP-92 NSCLC
[7] = tested on: NCI-H522 lung
[8] = tested on: A549/ATCC NSCLC
[9] = tested on: 786-0 renal
[10] = tested on: COLO 205 colon

SMILES: CC(=O)Nc1cccc(-n2c(COc3ccc(I)cc3)nc3ccccc32)c1
- growth [1]: 83.5% and 106%
- growth [2]: 68.3% and 113%
- growth [3]: 102% and 107%
- growth [4]: 118% and 120%
- growth [5]: 103% and 112%
- growth [6]: 79.9% and 116%
- growth [7]: 70.1% and 111%
- growth [8]: 101% and 108%
- growth [9]: 101% and 109%
- growth [10]: 96.9% and 128%

SMILES: O=C(NN1C(=O)/C(=C/C=C/c2ccc([N+](=O)[O-])o2)SC1=S)c1ccc([N+](=O)[O-])cc1
- growth [1]: -88.4% (active)
- growth [2]: -83.3% (active)
- growth [3]: -100% (active)
- growth [4]: -100% (active)
- growth [5]: -48.9% (active)
- growth [6]: -84.2% (active)
- growth [7]: -88.7% (active)
- growth [8]: -93% (active)
- growth [9]: -80.1% (active)
- growth [10]: -94.1% (active)

SMILES: COc1ccc(/C=C/c2nc3ccccc3n3c(-c4cccc([N+](=O)[O-])c4)nnc23)cc1
- growth [1]: -78.1% (active)
- growth [2]: -14.8% (active)
- growth [3]: 41%
- growth [4]: 25.4%
- growth [5]: -35.6% (active)
- growth [6]: -48.7% (active)
- growth [7]: -72.7% (active)
- growth [8]: -4.88% (active)
- growth [9]: -74.9% (active)
- growth [10]: -70% (active)

SMILES: COc1cccc2nc(Nc3cccc(NC(=O)c4ccc(CN5CCN(C)CC5)c(C(F)(F)F)c4)c3)ccc12
- growth [1]: -97.8% (active)
- growth [2]: -93.4% (active)
- growth [3]: -100% (active)
- growth [4]: -78.5% (active)
- growth [5]: -77.1% (active)
- growth [6]: -66.7% (active)
- growth [7]: -87% (active)
- growth [8]: -70.5% (active)
- growth [9]: -81.7% (active)
- growth [10]: -73.7% (active)

SMILES: NC(=O)c1ccc(-c2ccc3ncnc(N4CCc5cc(F)c(Cl)cc54)c3c2)cn1
- growth [1]: 70.9%
- growth [2]: 83.3%
- growth [3]: 24.1%
- growth [4]: 99.9%
- growth [5]: 79.6%
- growth [6]: 15.4%
- growth [7]: 94.1%
- growth [8]: 63%
- growth [9]: 66.5%
- growth [10]: 47.9%

SMILES: O=C(Cc1c(-c2ccccc2[N+](=O)[O-])n(-c2ncnc3c2c(-c2ccccc2)c(-c2ccccc2)n3Cc2ccccc2)[nH]c1=O)c1ccc(Cl)c(Cl)c1
- growth [1]: 9.58% (active)
- growth [2]: 24.7%
- growth [3]: 42.7%
- growth [4]: 49.3%
- growth [5]: 15.9%
- growth [6]: -3.98% (active)
- growth [7]: -10.1% (active)
- growth [8]: 25.6%
- growth [9]: 36.2%
- growth [10]: 43.1%

SMILES: Cc1ccc(C2CC(c3ccc(NC(=O)Nc4ccccc4)cc3)=NN2c2ccc(S(C)(=O)=O)cc2)cc1 (stereo not given)
- growth [1]: -69.1% (active)
- growth [2]: -39.2% (active)
- growth [3]: 6.06% (active)
- growth [4]: -39.8% (active)
- growth [5]: -5.89% (active)
- growth [6]: -50.4% (active)
- growth [7]: -23.7% (active)
- growth [8]: 4.89% (active)
- growth [9]: -31.6% (active)
- growth [10]: -43.4% (active)

SMILES: CCC1(OC(=O)c2ccccc2SSCCOC(=O)CCCCC2SCC3NC(=O)NC32)C(=O)OCc2c1cc1n(c2=O)Cc2cc3ccccc3nc2-1 (stereo not given)
- growth [1]: 15.4%
- growth [2]: 41.6%
- growth [3]: 83.6%
- growth [4]: 39.4%
- growth [5]: 13.3%
- growth [6]: 32.7%
- growth [7]: 42.3%
- growth [8]: 47%
- growth [9]: 50.9%
- growth [10]: 79.3%

SMILES: C=CC(=O)Nc1ccc(C(=O)/C=C/c2ccc(N(C)C)cc2)c(O)c1
- growth [1]: 4.7% (active)
- growth [2]: 28.6%
- growth [3]: 41.1%
- growth [4]: 10.1%
- growth [5]: 0.849% (active)
- growth [6]: 45.8%
- growth [7]: -67.5% (active)
- growth [8]: 12.8%
- growth [9]: -1.73% (active)
- growth [10]: -59.6% (active)

SMILES: Cc1nc(Nc2ccccn2)sc1C1=NNC(c2ccccc2F)C1 (stereo not given)
- growth [1]: 67.6%
- growth [2]: 78.9%
- growth [3]: 89.1%
- growth [4]: 70.6%
- growth [5]: 28%
- growth [6]: 62.4%
- growth [7]: -18.9% (active)
- growth [8]: 59.2%
- growth [9]: 57.6%
- growth [10]: 86%

SMILES: CN1CCN(C(=O)Oc2cc3c(c4ccccc24)[C@H](CCl)CN3C(=O)c2cc3cc(OCCCN4CCC4)ccc3[nH]2)[C@H]2CSSC[C@H]21
- growth [1]: -65% (active)
- growth [2]: -14.5% (active)
- growth [3]: -13.1% (active)
- growth [4]: -37.8% (active)
- growth [5]: 0.951% (active)
- growth [6]: -18.8% (active)
- growth [7]: -54.8% (active)
- growth [8]: 4% (active)
- growth [9]: -8.82% (active)
- growth [10]: -81.5% (active)

SMILES: CN(C)c1ccc(/C=C/c2n(Cc3ccc4ccccc4c3)c3ccccc3[n+]2Cc2ccc3ccccc3c2)cc1
- growth [1]: -91.4% (active)
- growth [2]: -65.2% (active)
- growth [3]: -90% (active)
- growth [4]: -63.3% (active)
- growth [5]: -75.9% (active)
- growth [6]: -67.2% (active)
- growth [7]: -69.1% (active)
- growth [8]: -53.4% (active)
- growth [9]: -72% (active)
- growth [10]: -41.7% (active)

SMILES: COc1cc(CNC(=O)C[C@H](C)CCC=C(C)C)ccc1OCc1cn(-c2cccc(C(F)(F)F)c2)nn1
- growth [1]: 79.4%
- growth [2]: 72.3%
- growth [3]: 90.1%
- growth [4]: 88.8%
- growth [5]: 14.6%
- growth [6]: 86.1%
- growth [7]: 83.1%
- growth [8]: 42.6%
- growth [9]: 93%
- growth [10]: 74.2%

SMILES: Cc1cc(C2(c3cc(C)c(OCC(O)CNc4c(C)n(C)n(-c5ccccc5)c4=O)cc3C(C)C)OC(=O)c3ccccc32)c(C(C)C)cc1OCC(O)CNc1c(C)n(C)n(-c2ccccc2)c1=O (stereo not given)
- growth [1]: 34.7%
- growth [2]: 42%
- growth [3]: 61%
- growth [4]: 52%
- growth [5]: 18.2%
- growth [6]: -9.82% (active)
- growth [7]: 8.24% (active)
- growth [8]: 22.4%
- growth [9]: 24.2%
- growth [10]: 10.6%

SMILES: CCOc1ccccc1[C@H]1C(C(=O)c2ccc(Cl)cc2)C2(N[C@@H]1c1ccccc1)C(=O)Nc1ccc(Cl)cc12 (stereo not given in full)
- growth [1]: 21.5%
- growth [2]: 20.3%
- growth [3]: 48.7%
- growth [4]: 42.6%
- growth [5]: 17.3%
- growth [6]: 2.97% (active)
- growth [7]: 34.1%
- growth [8]: 40.5%
- growth [9]: 35%
- growth [10]: 15.3%

SMILES: CN1CCN(C(=O)CCN(C(=O)Oc2cc3c(c4ccccc24)[C@H](CCl)CN3C(=O)c2cc3cc(OCCCN4CCC4)ccc3[nH]2)[C@H]2CCSSC2)CC1
- growth [1]: -73.3% (active)
- growth [2]: -17.9% (active)
- growth [3]: -48% (active)
- growth [4]: -77.4% (active)
- growth [5]: 2.93% (active)
- growth [6]: -32.1% (active)
- growth [7]: -74.4% (active)
- growth [8]: -61.5% (active)
- growth [9]: -90.8% (active)
- growth [10]: -80% (active)

SMILES: COc1cc(/C=C/C(=O)c2cnn(-c3cc(=O)[nH]c4ccc(Cl)cc34)c2C)cc(OC)c1OC
- growth [1]: -55.9% (active)
- growth [2]: -24.2% (active)
- growth [3]: 7.2% (active)
- growth [4]: -68.3% (active)
- growth [5]: -39.1% (active)
- growth [6]: -11.9% (active)
- growth [7]: -62.9% (active)
- growth [8]: -17.1% (active)
- growth [9]: -43.9% (active)
- growth [10]: -67.7% (active)

SMILES: OC(c1ccccc1)(c1ccccc1)C1CCN(c2ccc3nnc(Cl)n3n2)CC1
- growth [1]: 36.8%
- growth [2]: 11.2%
- growth [3]: 74.1%
- growth [4]: 63.7%
- growth [5]: 19.8%
- growth [6]: 19.7%
- growth [7]: -60.4% (active)
- growth [8]: 36.3%
- growth [9]: 41.8%
- growth [10]: -29.4% (active)

SMILES: COc1ccc(-c2cc(C(=O)N=Nc3c(O)[nH]c4ccc(Cl)cc34)c3ccccc3n2)cc1OC
- growth [1]: 92.2%
- growth [2]: 89.5%
- growth [3]: 102%
- growth [4]: 123%
- growth [5]: 111%
- growth [6]: 121%
- growth [7]: 106%
- growth [8]: 111%
- growth [9]: 106%
- growth [10]: 125%

SMILES: CCCn1c(NC(=O)c2cccc(C(N)=O)c2)nc2ccc(CN3CCCCC3)cc21
- growth [1]: 89.8%
- growth [2]: 102%
- growth [3]: 82%
- growth [4]: 105%
- growth [5]: 81.9%
- growth [6]: 84.4%
- growth [7]: 94.1%
- growth [8]: 99.8%
- growth [9]: 12%
- growth [10]: 97.4%

SMILES: COc1ccc(NC(=O)CSc2nnc(-c3ccc(-c4nc5ccccc5[nH]4)cc3)o2)cc1
- growth [1]: 11.9%
- growth [2]: 20.3%
- growth [3]: 74.3%
- growth [4]: -15.8% (active)
- growth [5]: 0.884% (active)
- growth [6]: 10.8%
- growth [7]: 0.861% (active)
- growth [8]: 6.46% (active)
- growth [9]: -33.8% (active)
- growth [10]: 49.2%

SMILES: N#Cc1c(NC(=O)N2CCOCC2)n(-c2ccc(OC(F)(F)F)cc2)c2cc(F)ccc12
- growth [1]: 90.7%
- growth [2]: 87.3%
- growth [3]: 108%
- growth [4]: 106%
- growth [5]: 94.5%
- growth [6]: 102%
- growth [7]: 78.8%
- growth [8]: 86.3%
- growth [9]: 112%
- growth [10]: 108%

SMILES: COc1cc(C=O)ccc1OC(=O)c1cc(-c2ccc(C)cc2)n(-c2ccc(S(C)(=O)=O)cc2)n1
- growth [1]: 101%
- growth [2]: 138%
- growth [3]: 101%
- growth [4]: 102%
- growth [5]: 110%
- growth [6]: 98.3%
- growth [7]: 93.3%
- growth [8]: 103%
- growth [9]: 102%
- growth [10]: 126%

SMILES: COc1ccc(N=Nc2c(N)nn3c(-c4ccc([N+](=O)[O-])cc4)ccnc23)cc1
- growth [1]: 105%
- growth [2]: 95.2%
- growth [3]: 107%
- growth [4]: 95.3%
- growth [5]: 105%
- growth [6]: 94.5%
- growth [7]: 91.6%
- growth [8]: 104%
- growth [9]: 93%
- growth [10]: 119%
